In PubChem BioAssay:
Calls of active or inactive are those of the source. Unless noted, how the calls were made is not given here.

Columns and labels:
[1] = resazurin metabolic signal in HepG2 cells – cell-based, resazurin fluorescence, 24 h, PK04 Diversity Set, profiling panel (AID 1172); conditions: HepG2 viability, higher = more signal; further: test concentration not given here
[2] = budding yeast growth changes without added modifier – OD600, strain BY4716, 24 h, basal condition, primary screen (AID 1173); conditions: S. cerevisiae BY4716 growth, OD600, 24 h; higher = more signal, called active from +8 up or from −8 down
[3] = viability profiling in MM1S myeloma cells – cell-based, resazurin fluorescence, basal, 24 h, PK04 Diversity Set, profiling panel (AID 1174); conditions: higher = more signal, called active from +8 up or from −8 down;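 further: MM1S multiple myeloma cell line; test concentration not given here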
[4] = molecular target: Dihydroorotate dehydrogenase (quinone), mitochondrial (Plasmodium falciparum (isolate 3D7)) (UniProt Q08210); experiment: inhibition of P. falciparum DHODH – biochemical, C-terminal His tag, absorbance 600 nm, primary screen (AID 1175); conditions: PfDHODH enzyme, DCIP absorbance 600 nm; higher = more signal, called active from +8 up or from −8 down;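 further: recombinant parasite enzyme with a five histidine tag at its C terminus; test concentration not given here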
[5] = inhibition of PAO1 biofilm formation – strain PAO1, LB-PBS medium, absorbance 600 nm, primary screen (AID 1176); further: test concentration not given here; conditions: P. aeruginosa PAO1 growth/biofilm, A600, 12 h; higher = more signal
[6] = growth modulation of vineyard yeast isolate – strain RM11-1a, OD600, basal, 24 h, primary screen (AID 1177);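 further: cultures grown under basal conditions with no added stressor; test concentration not given here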; conditions: S. cerevisiae RM11-1a growth, OD600, 24 h; higher = more signal, called active from +8 up or from −8 down
[7] = growth of efflux-deficient E. coli DRC39 – strain DRC39, OD650, 24 h, E. coli filamentation inducers, primary screen (AID 1178);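 further: growth measured as culture turbidity by optical density at 650 nm; test concentration not given here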; conditions: E. coli DRC39 acrAB, higher = more signal, called active from +8 up or from −8 down
[8] = growth of efflux-deficient E. coli DRC39 – strain DRC39, OD650, 48 h, E. coli filamentation inducers, primary screen (AID 1179);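 further: screen aims at cell division blockers that make cells filament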; conditions: E. coli DRC39 delta-acrAB growth, higher = more signal, called active from +8 up or from −8 down
[9] = viability profiling in RPMI8226 myeloma cells – cell-based, resazurin fluorescence, basal, 24 h, PK04 Diversity Set, profiling panel (AID 1180); conditions: higher = more signal;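 further: RPMI8826 multiple myeloma cell line at 5000 cells per well; test concentration not given here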
[10] = molecular target: E3 ubiquitin-protein ligase XIAP (Homo sapiens) (UniProt P98170); experiment: small molecules binding XIAP protein – biophysical, small-molecule microarray, fluorescence 635 nm, primary screen (AID 1181); conditions: higher = more signal;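 further: score merges 667 nm emission and signal to noise over triplicate slides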
Chain of E3 ubiquitin-protein ligase XIAP (Homo sapiens) (P98170 whole entry, looked up): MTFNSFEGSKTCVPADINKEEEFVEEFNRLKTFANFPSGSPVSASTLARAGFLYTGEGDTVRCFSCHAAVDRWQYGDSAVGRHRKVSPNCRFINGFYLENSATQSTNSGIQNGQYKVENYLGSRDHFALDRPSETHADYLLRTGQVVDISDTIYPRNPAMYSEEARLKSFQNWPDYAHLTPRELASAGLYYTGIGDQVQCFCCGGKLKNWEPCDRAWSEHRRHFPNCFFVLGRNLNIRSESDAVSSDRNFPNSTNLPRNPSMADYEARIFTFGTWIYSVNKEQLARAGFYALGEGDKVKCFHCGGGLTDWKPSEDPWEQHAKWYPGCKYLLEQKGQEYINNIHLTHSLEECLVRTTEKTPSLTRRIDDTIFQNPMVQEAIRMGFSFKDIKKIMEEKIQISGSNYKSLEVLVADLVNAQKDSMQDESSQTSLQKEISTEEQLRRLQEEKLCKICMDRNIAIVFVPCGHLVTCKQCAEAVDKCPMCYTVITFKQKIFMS

Chain of Dihydroorotate dehydrogenase (quinone), mitochondrial (Plasmodium falciparum (isolate 3D7)) (Q08210 whole entry, looked up): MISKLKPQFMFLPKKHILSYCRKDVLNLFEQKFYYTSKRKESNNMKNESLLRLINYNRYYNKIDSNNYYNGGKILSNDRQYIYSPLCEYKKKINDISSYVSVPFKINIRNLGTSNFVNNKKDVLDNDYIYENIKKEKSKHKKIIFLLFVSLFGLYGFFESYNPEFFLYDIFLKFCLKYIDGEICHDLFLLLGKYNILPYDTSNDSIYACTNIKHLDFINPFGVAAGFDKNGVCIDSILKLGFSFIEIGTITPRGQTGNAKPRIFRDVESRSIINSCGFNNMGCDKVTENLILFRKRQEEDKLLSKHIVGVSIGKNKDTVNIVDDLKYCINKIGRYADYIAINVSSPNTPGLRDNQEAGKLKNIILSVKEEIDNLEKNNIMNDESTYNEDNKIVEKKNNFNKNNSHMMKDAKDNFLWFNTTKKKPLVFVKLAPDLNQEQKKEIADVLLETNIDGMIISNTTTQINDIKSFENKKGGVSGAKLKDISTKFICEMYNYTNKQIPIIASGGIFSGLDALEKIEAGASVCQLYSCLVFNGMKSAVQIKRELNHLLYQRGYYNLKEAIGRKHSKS

| SMILES | z-score [1] | z-score [2] | z-score [3] | composite z-score [4] | z-score [5] | z-score [6] | z-score [7] | z-score [8] | z-score [9] | composite z-score [10] |
| --- | --- | --- | --- | --- | --- | --- | --- | --- | --- | --- |
| COC(=O)c1ccc(C23CC2(C(NP(=O)(c2ccccc2)c2ccccc2)c2ccccc2)C3)cc1 (stereo not given) | -0.402 | -1.17 (inactive) | -0.941 (inactive) | -1.13 (inactive) | 0.287 (inactive) | -3.39 (inactive) | -0.29 (inactive) | -0.16 (inactive) | -0.122 | -0.126 |
| CCOC(=O)C[C@H]1[C@H](OC(=O)c2ccc(C(=O)c3ccccc3)cc2)[C@@H](NC(=O)C2CCCCC2)c2cc(OCCCO)ccc2N1C(=O)c1ccccc1 | -0.341 | -0.153 (inactive) | -0.239 (inactive) | -1.06 (inactive) | 0.0186 (inactive) | -0.3 (inactive) | -0.715 (inactive) | -0.549 (inactive) | -0.125 | -0.145 |
| CC(C)C(=C=CC[C@H](O)c1cccc(OCCO)c1)C[C@H](O)COCc1ccccc1 | 0.685 | -0.535 (inactive) | 0.0454 (inactive) | -1.25 (inactive) | 0.449 (inactive) | 0.194 (inactive) | 0.339 (inactive) | 0.262 (inactive) | 0.163 | -0.113 |
| CN1C(=O)C2C(C1=O)C1C=C(CCCO)C2C(c2cccs2)N1C (stereo not given) | -0.341 | -0.37 (inactive) | -0.739 (inactive) | -1.36 (inactive) | -0.146 (inactive) | 0.185 (inactive) | 0.469 (inactive) | 0.742 (inactive) | -0.626 | -0.412 |
| CC(C)(C)N1CC=CC23O[C@@H]4/C=C\CCCOC(=O)C4[C@H]2C(=O)N(CCO)[C@@H]3C1=O (stereo not given in full) | -0.636 | 0.0998 (inactive) | -0.0023 (inactive) | -0.252 (inactive) | 0.18 (inactive) | 0.338 (inactive) | -0.599 (inactive) | -0.814 (inactive) | -0.053 | -0.142 |
| CCCCC(CC)C(O)C1C=CC2C(=O)N(c3ccccc3)C(=O)C2N1Nc1ccccc1 (stereo not given) | -1.3 | -1.14 (inactive) | -1.51 (inactive) | -0.524 (inactive) | 0.462 (inactive) | -0.347 (inactive) | -0.556 (inactive) | -0.945 (inactive) | -1.42 | 0.387 |
| COc1ccc([Si](C)(C)[C@H]2[C@H](CCn3cc([C@H](O)c4ccccc4)nn3)O[C@@]3(C(=O)N(Cc4cccc(N5CCC5=O)c4)c4ccccc43)[C@@H]2C)cc1 | 0.429 | -1.53 (inactive) | -0.85 (inactive) | -1.21 (inactive) | 1.59 (inactive) | -0.101 (inactive) | 0.898 (inactive) | 1.02 (inactive) | 0.388 | 0.166 |
| COC(=O)[C@@]1(Cc2ccc(OC)cc2)[C@H]2c3cc(C(=O)N4CCCC4)n(Cc4ccccn4)c3C[C@H]2CN1C(=O)c1ccccc1 | -1.73 | 2.39 (inactive) | -1.07 (inactive) | 0.81 (inactive) | 0.743 (inactive) | 1.13 (inactive) | -0.564 (inactive) | 0.147 (inactive) | -2.2 | 0.0379 |
| CCOC(=O)C1=CC[C@@H](c2ccccc2)N(S(=O)(=O)c2ccc(C)cc2)[C@H]1C(=O)OCC | -0.0229 | 1.45 (inactive) | -0.424 (inactive) | -0.103 (inactive) | -0.0196 (inactive) | 0.482 (inactive) | -0.0018 (inactive) | 0.237 (inactive) | -0.904 | -0.052 |
| COC(=O)[C@@]1(Cc2ccccc2N=[N+]=[N-])COC(c2ccc(OCCCO)cc2)=N1 | -0.799 | -10.7 (active) | -1.43 (inactive) | 0.215 (inactive) | 0.907 (inactive) | 1.42 (inactive) | -0.993 (inactive) | -1.46 (inactive) | -0.496 | 0.0593 |
| CC(C)C(=C=CC[C@H](O)c1ccccc1OCCO)C[C@H](O)c1ccccn1 | 0.644 | -0.669 (inactive) | 0.34 (inactive) | -3.95 (inactive) | 0.4 (inactive) | 0.398 (inactive) | 0.762 (inactive) | 0.577 (inactive) | 0.285 | -0.226 |
| COC(=O)[C@]1(Cc2ccccc2N=[N+]=[N-])N=C(c2ccc(OCCCO)cc2)O[C@@H]1c1ccccc1N=[N+]=[N-] | -3.41 | -0.569 (inactive) | -6.71 (inactive) | 0.519 (inactive) | 0.755 (inactive) | -0.0599 (inactive) | 0.2 (inactive) | -0.54 (inactive) | -7 | 0.165 |
| CCOC(=O)C[C@H]1[C@H](OC(=O)Cc2ccc3c(c2)OCO3)[C@@H](NC(=O)C2CCCCC2)c2cc(OCCCO)ccc2N1C(=O)Cc1ccc(OC)cc1 | -0.778 | -0.815 (inactive) | 0.184 (inactive) | -0.974 (inactive) | 0.183 (inactive) | -1.53 (inactive) | 0.015 (inactive) | 0.424 (inactive) | 0.283 | 0.0413 |
| CCN(CC)c1ccc(N2CC=CC34O[C@@H]5C=CCCOC(=O)C5[C@H]3C(=O)N(CCCCCO)[C@@H]4C2=O)cc1 (stereo not given in full) | 1.72 | -0.8 (inactive) | 0.974 (inactive) | -0.644 (inactive) | 0.165 (inactive) | -0.866 (inactive) | 2.21 (inactive) | 2.23 (inactive) | 1.16 | 0.354 |
| COCCOC(=O)N1C(=O)[C@@]2(c3cc(C#CCNC(N)=O)ccc31)[C@H](c1ccc(O)cc1)N1[C@H](c3ccccc3)[C@H](c3ccccc3)OC(=O)[C@H]1[C@@H]2C(=O)NC[C@H](O)c1ccccc1 | -0.197 | 0.947 (inactive) | 0.302 (inactive) | 0.924 (inactive) | 0.69 (inactive) | 1.23 (inactive) | 0.248 (inactive) | 0.193 (inactive) | -0.949 | -0.0807 |
| C=CCC(OC(C)=O)[C@@H]1[C@@H](N(Cc2cccc3ccccc23)C(=O)c2cccc3ccccc23)c2cc(OCCCO)ccc2N1C(=O)c1ccc2ccccc2n1 (stereo not given in full) | -0.0111 | -0.337 (inactive) | -0.388 (inactive) | -0.747 (inactive) | -0.334 (inactive) | -0.929 (inactive) | 0.854 (inactive) | 0.424 (inactive) | -0.0685 | -0.124 |
| CC(=O)NCCCC[C@@H]1NC(=O)[C@@H]2C[C@H](C(=O)NCCCCN(C)C)[C@H](c3ccc(O)cc3)N2C1=O | 0.801 | -0.397 (inactive) | 0.925 (inactive) | -0.0536 (inactive) | -0.201 (inactive) | 0.037 (inactive) | 1.23 (inactive) | 1.51 (inactive) | 1.15 | -0.23 |
| O=C/C=C/c1ccc2c(c1)OCO2 | 0.134 | -12.8 (active) | -0.155 (inactive) | -1.32 (inactive) | 0.227 (inactive) | -1.87 (inactive) | -1.34 (inactive) | 0.594 (inactive) | -0.211 | -0.118 |
| COc1ccc(C(O)C2C=CC3C(=O)N(c4ccccc4)C(=O)C3N2Nc2ccc([N+](=O)[O-])cc2)cc1OCc1ccccc1 (stereo not given) | -0.46 | 0.948 (inactive) | -0.644 (inactive) | 0.323 (inactive) | 2.14 (inactive) | -0.384 (inactive) | -0.908 (inactive) | -0.337 (inactive) | -0.839 | -0.0655 |
| COCCOC(=O)N1C(=O)[C@@]2(c3cc(C#CCNC(N)=O)ccc31)[C@H](C(=O)N1CCc3cc(OC)c(OC)cc3C1)[C@H]1C(=O)O[C@H](c3ccccc3)[C@H](c3ccccc3)N1[C@@H]2c1ccc(OCCO)cc1 | 0.631 | 2.28 (inactive) | 0.761 (inactive) | -0.232 (inactive) | 1.92 (inactive) | 2.97 (inactive) | 0.987 (inactive) | 0.781 (inactive) | 0.856 | 0.122 |
| COc1ccc(C(=O)Nc2cccc(CN3C(=O)[C@@]4(O[C@@H](CCn5cc(CCO)nn5)[C@H]([Si](C)(C)c5ccc(OC)cc5)[C@H]4C)c4ccccc43)c2)cc1 | -5.75 | -6.12 (inactive) | -9.07 (active) | 1.42 (inactive) | 0.769 (inactive) | 3.1 (inactive) | 1.7 (inactive) | 0.633 (inactive) | -6.23 | 0.126 |
| CS(=O)(=O)CCOC(=O)C1=CC(c2ccc(CO)cc2)=CC(C2CC2)N(Cc2cc3c(cc2Br)OCO3)C=C1C(=O)OCCS(C)(=O)=O (stereo not given) | -0.311 | -4.92 (inactive) | -2.7 (inactive) | -0.735 (inactive) | 0.613 (inactive) | 0.478 (inactive) | 0.537 (inactive) | -0.75 (inactive) | -2.19 | 0.14 |
| O=C1OCC=C[C@H]2OC34C=CCN(c5ccc6ccccc6c5)C(=O)[C@H]3N(CCCO)C(=O)[C@@H]4[C@@H]12 (stereo not given in full) | -0.364 | -0.82 (inactive) | -0.712 (inactive) | -0.959 (inactive) | -0.385 (inactive) | -0.13 (inactive) | -0.265 (inactive) | -0.641 (inactive) | -2.41 | -0.181 |
| Cc1ccc(S[C@]2(C(=O)NC3CC3)CC(=O)N(C3CCCCC3)[C@@H]2c2ccc(CO)cc2I)cc1 | 0.57 | -0.134 (inactive) | -0.232 (inactive) | 1.44 (inactive) | 0.475 (inactive) | 0.537 (inactive) | 0.738 (inactive) | 0.377 (inactive) | -1.54 | -0.13 |
| CN1C=C(C(=O)OCCS(C)(=O)=O)C(C(=O)OCCS(C)(=O)=O)=CC(CCCO)=CC1C1CC1 (stereo not given) | 0.427 | -2.11 (inactive) | -0.16 (inactive) | -1.23 (inactive) | -0.353 (inactive) | -0.558 (inactive) | 1.38 (inactive) | 1.29 (inactive) | 0.0101 | -0.366 |
